Results filed as inconclusive are left out. A call without a number means that no potency is given here. Values without a mark were called inactive. Activity calls are given as the source filed them. Calls follow the shape of the dose curve; as a rule, active = well fitted curve in the direction sought with a large enough effect; inconclusive = small, poorly fitted or top-dose-only effect, or another doubt; inactive = no such curve, though single readings can be large; an effect the other way counts as inactive or inconclusive.

This note sets out measurements from PubChem BioAssay (NCATS).

The target in test [1] is Aldehyde dehydrogenase, mitochondrial (Homo sapiens) (UniProt P05091). Description: qHTS for Inhibitors of the Aldehyde Dehydrogenase Family (ALDH2) Primary screen (AID 2061308). Also: nearly all actives have a fitted effect of over 55% in size.
In test [2] the target is Retinaldehyde dehydrogenase 3 (Homo sapiens) (UniProt P47895). Description: qHTS for Inhibitors of the Aldehyde Dehydrogenase Family (ALDH1A3) Primary screen (AID 2061315).

For the compound `CCN1CCN(c2cc(-c3ccc(F)cc3)c3c(n2)CCCCCC3)CC1`, the Potency result in test [1] and in test [2] was “inactive” each time.

For the compound `O=S1(=O)N=C(Oc2cccc(-c3ccccc3)c2)c2ccccc21`, the Potency result in test [1] and in test [2] was “inactive” throughout.

In the case of `Cn1c2ccsc2c2cnn(Cc3ccccc3F)c(=O)c21`, the Potency result in test [1] and in test [2] was “inactive” each time.

For the compound `O=C(Nc1ccc(-c2nc3ccccc3[nH]2)cc1)c1ccc2sccc2c1`, the Potency entry in test [1] and in test [2] was “inactive” in each case.

As for `CC(=O)c1ccc(N2CCN(S(=O)(=O)c3ccc4c(c3)CC(=O)N4)CC2)cc1`, the Potency entry in test [1] and in test [2] was “inactive” each time.

Take `COc1cc(O)c(C(CC(=O)N2CCCCC2)c2ccc(C)cc2)c(OC)c1` (configuration not stated): the Potency result in test [1] and in test [2] was “inactive” in each case.

Regarding `Cc1cc2c(s1)c1cnn(Cc3ccc(C(C)C)cc3)c(=O)c1n2C`, the Potency entry in test [1] and in test [2] was “inactive” throughout.

Take `COc1cccc(-c2ccc(=O)n(CC(=O)NCCc3ccccc3)n2)c1`: the Potency entry in test [1] and in test [2] was “inactive” each time.

On to `Cc1cc2c(s1)c1cnn(Cc3c(F)cccc3Cl)c(=O)c1n2C`, for which the Potency result in test [1] and in test [2] was “inactive” each time.

In the case of `Cc1ccc(NS(=O)(=O)c2cccc(C(=O)O)c2)cc1C`, the Potency result in test [1] and in test [2] was “inactive” in each case.

`COc1cccc(-n2cnc3cc(C(=O)N4CCCCC4)ccc32)c1`: the Potency result in test [1] and in test [2] was “inactive” in each case.

For the compound `O=C(Nc1cccc(C(=O)O)c1)Nc1nnc(-c2ccncc2)s1`, the Potency entry in test [1] and in test [2] was “inactive” each time.

As to `COc1ccc(NS(=O)(=O)c2ccc(C)cc2)c(C(=O)Nc2nc(-c3ccccc3)cs2)c1`, the Potency entry in test [1] and in test [2] was “inactive” throughout.

Take `COc1ccc(NS(=O)(=O)c2ccc3c(c2)CCC(=O)N3)cc1`: the Potency result in test [1] and in test [2] was “inactive” throughout.

Consider `CN(C)CCNc1ncnc2ccc(-c3ccc4c(c3)OCO4)cc12`, for which the Potency result in test [1] and in test [2] was “inactive” in each case.

For `O=C(NCCCn1ccnc1)c1nn2c(C(F)(F)F)cc(-c3ccc(Br)cc3)nc2c1Cl`, the Potency entry in test [1] and in test [2] was “inactive” each time.

Regarding `O=S(=O)(NCC1CN(S(=O)(=O)c2ccc3c(c2)OCCO3)C1)c1c(F)cccc1F`, the Potency result in test [1] and in test [2] was “inactive” in each case.

As for `Cn1c(=O)c2c(nc(CN3CCN(C(=O)C4CC4)CC3)n2Cc2cccc(F)c2)n(C)c1=O`, the Potency result in test [1] and in test [2] was “inactive” in each case.

Consider `CN1[C@@H]2CC[C@H]1CC(OC(c1ccccc1)c1ccccc1)C2` (some centres not stated), for which the Potency result in test [1] and in test [2] was “inactive” throughout.

Consider `Cc1cccc(-n2cnc3cc(C(=O)NC(C)(C)C)ccc32)c1`, for which the Potency entry in test [1] and in test [2] was “inactive” throughout.

Consider `Cc1cc2c(s1)c1cnn(Cc3ccc(SC(F)(F)F)cc3)c(=O)c1n2C`, for which the Potency entry in test [1] and in test [2] was “inactive” in each case.

As for `Cc1ccccc1N(C)C1=N[S+](=O)([O-])c2ccccc21`, the Potency result in test [1] and in test [2] was “inactive” each time.

On to `O=C1CCc2cc(S(=O)(=O)Nc3ccc(Cl)c(Cl)c3)ccc2N1`, for which the Potency result in test [1] and in test [2] was “inactive” throughout.

For the compound `c1ccc(-c2nc(NCc3ccc(-c4cccnc4)cc3)c3ccccc3n2)cc1`, the Potency entry in test [1] and in test [2] was “inactive” in each case.

`O=C(OCC#CCSc1nnc(-c2ccc3ccccc3c2)o1)c1ccc(OC(F)(F)F)cc1`: the Potency result in test [1] and in test [2] was “inactive” throughout.

`Cc1cc(C)nc(NC(=S)N2CCN(c3ccc(Cl)c(Cl)c3)CC2)c1`: the Potency entry in test [1] and in test [2] was “inactive” each time.

For the compound `O=C1CCCC2=C1C(c1ccccc1C(F)(F)F)N=C(Nc1nc3ccccc3o1)N2` (configuration not stated), the Potency result in test [1] and in test [2] was “inactive” throughout.

Turning to `FC(F)(F)c1cccc(N2CCN(C(=S)Nc3nccc4ccccc34)CC2)c1`, the Potency entry in test [1] and in test [2] was “inactive” in each case.

Consider `O=C(NC(NC(=S)Nc1ccc(F)c([N+](=O)[O-])c1)C(Cl)(Cl)Cl)C(c1ccccc1)c1ccccc1` (configuration not stated), for which the Potency entry in test [1] and in test [2] was “inactive” in each case.

`COc1ccc(-c2ccc3ncnc(NCCc4cnc[nH]4)c3c2)cc1OC`: the Potency result in test [1] and in test [2] was “inactive” each time.

With `COC(=O)c1ccc2c(c1)/C(=C/c1cc(Br)c(O)c(Br)c1)C(=O)N2`, the Potency entry in test [1] and in test [2] was “inactive” in each case.

`CCN(CC)C(=O)c1cc(S(=O)(=O)Cc2ccccc2)c(N2CCC(c3ccccc3)CC2)cc1N(CC)CCN(C)C`: the Potency result in test [1] and in test [2] was “inactive” each time.

On to `FC(F)(F)c1ccccc1-c1nc(NCc2cccc3ccccc23)c2ccccc2n1`, for which the Potency result in test [1] and in test [2] was “inactive” in each case.

As to `O=C(OCC#CCSc1nnc(-c2cccc3ccccc23)o1)c1ccccc1F`, the Potency result in test [1] and in test [2] was “inactive” throughout.

Turning to `Cc1cc2c(s1)c1cnn(Cc3ccc(F)c(Cl)c3)c(=O)c1n2C`, the Potency entry in test [1] and in test [2] was “inactive” in each case.

In the case of `O=C1Cc2cc(S(=O)(=O)N3CCN(c4cccc(C(F)(F)F)c4)CC3)ccc2N1`, the Potency entry in test [1] and in test [2] was “inactive” each time.

Turning to `COc1cc(O)c(C(CC(=O)N2CCCC(C)(C)C2)c2ccc3c(c2)OCO3)c(OC)c1` (configuration not stated), the Potency entry in test [1] and in test [2] was “inactive” throughout.

Regarding `Cc1cc(C)nc(NC(=S)N2CCN(c3cccc(C#N)c3)CC2)c1`, the Potency result in test [1] and in test [2] was “inactive” in each case.

Regarding `CC(=O)Nc1sc2c(c1-c1ccc3c(c1)CCO3)CCNC2`, the Potency entry in test [1] and in test [2] was “inactive” each time.

Turning to `CCCN(C)c1ncnc2ccc(-c3ccc4c(c3)OCO4)cc12`, the Potency entry in test [1] and in test [2] was “inactive” in each case.

In the case of `CCCn1c(-c2ccc(F)cc2)nc2c(NCC3CCCN3CC)nc(C)nc21` (configuration not stated), the Potency entry in test [1] and in test [2] was “inactive” throughout.

Take `N#Cc1nc(-c2cccc3ccccc23)oc1N`: the Potency result in test [1] and in test [2] was “inactive” each time.

Regarding `Cc1nnc(-c2cnn(C)c2N)n1CCc1cccs1`, the Potency result in test [1] and in test [2] was “inactive” throughout.

In the case of `O=C1CCCC2=C1C(c1[nH]ncc1Cl)N=C(Nc1nc3cc([S+](=O)([O-])N4CCOCC4)ccc3o1)N2` (configuration not stated), the Potency result in test [1] and in test [2] was “inactive” each time.

For the compound `Cn1nnnc1Sc1ncnc2scc(-c3cccc(F)c3)c12`, the Potency result in test [1] and in test [2] was “inactive” throughout.

As to `O=C(Cc1ccc(Cl)c(Cl)c1)Nc1ccc([S+](=O)([O-])Nc2ccc([N+](=O)[O-])cc2)cc1`, the Potency result in test [1] and in test [2] was “inactive” throughout.
